The structures appear in SMILES notation. About 83,000 compounds went through this panel and 20% of them were active in at least one assay; those are over-represented in the sample as a whole.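 Step 1: grow cells in 96-well plates. Step 2: add test compound at a single concentration. Step 3: incubate 48 h. Step 4: record percent growth.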 A number with no mark means an inactive call. Activity calls are given as the source filed them. How the source made its calls: active means growth percent below 10; inactive means the rest.

Common to all, as to experiment: NCI-60 one-dose screen, 48 h (100 = growth as untreated, 0 = no growth, -100 = all killed)
Common to all, as to settings: 10 µM

Assay [1] relates to EKVX NSCLC.
In assay [2] the test system is SN12C renal.
Assay [3] relates to UO-31 renal.
Assay [4] deals with TK-10 renal.
Assay [5] relates to ACHN renal.
Assay [6] deals with CAKI-1 renal.
Assay [7] relates to A498 renal.
In assay [8] the test system is CCRF-CEM leukemia.
For assay [9], the system named is MOLT-4 leukemia.
Assay [10] has as its system SR leukemia.
Assay [11] concerns RPMI-8226 leukemia.
Assay [12] concerns OVCAR-8 ovarian.
The subject of assay [13] is OVCAR-5 ovarian.
The test system of assay [14] is OVCAR-4 ovarian.
The subject of assay [15] is SK-OV-3 ovarian.
For assay [16], the system named is IGROV1 ovarian.
The test system of assay [17] is OVCAR-3 ovarian.
Assay [18] deals with HS 578T breast.
Assay [19] concerns NCI/ADR-RES ovarian.
Assay [20] concerns SK-MEL-2 melanoma.

As for `CC(C)[N+]1(C)C2CC[C@@H]1CC(OC(=O)C(CO)c1ccccc1)C2` (stereo partly drawn), the growth was 105% in assay [1]; 103% in assay [2]; 90.7% in assay [3]; 107% in [4]; 105% in assay [5]; 88.4% in assay [6]. In addition, the growth is 92.4% in [7]; 92.3% in assay [8]; 121% in assay [9]; 123% in [10]; 101% in assay [11]; 104% in [12]. For the same compound, the growth in assay [13] was 108%; in assay [14] it was 110%; in assay [15] it was 116%; in assay [16], 119%; in assay [17] it was 125%; in assay [18] it was 104%. For the same compound, in assay [19], the growth was 101%.
On to `O=C(Nc1ccc(OCc2nnc(-c3ccc(Cl)cc3)o2)c(F)c1)Nc1ccc(Cl)c(C(F)(F)F)c1`, for which the growth is -20.2% (active) in [20]; 15.5% in assay [4]; 0.519% (active) in assay [5]; 13.3% in assay [6]; -23.7% (active) in assay [7]; 4.05% (active) in assay [8]. The growth was -1.55% (active) in assay [9]; -15.4% (active) in assay [10]; -22.2% (active) in assay [11]; 26.6% in assay [13]; 35.2% in assay [15]; 0.829% (active) in assay [17]. Besides, the growth in assay [18] was 14.5%; in assay [19] it was 7.99% (active).
On to `COc1ccccc1-n1c(-c2csc(NC(C)=O)n2)n[nH]c1=S`, for which the growth in assay [20] is 100%; in [2] it was 114%; in [3], 79.6%; in [4], 89.1%; in assay [5] it was 114%; in assay [8], 93.8%. The growth in [9] was 92.3%; in assay [10] it was 82.8%; in assay [12], 104%; in [13] it was 119%; in [14] it was 103%; in [15], 103%. Also, the growth was 97.8% in [16], 117% in assay [17], 105% in assay [18] and 96.2% in assay [19].
For `COc1ccc(-c2nc(-c3nc4ccc(C)cc4[nH]3)cc3c2[nH]c2ccccc23)cc1`, the growth in assay [20] was 9.81% (active); in assay [2], 28.5%; in assay [4], 45%; in assay [5] it was 26.8%; in assay [6], 44.4%; in assay [7], 68%. The growth in [8] is 29.4%; in [9] it was 21.9%; in assay [10] it was 10.2%; in [11], 16.2%; in assay [12], 21.4%; in [13] it was 83.9%. For the same compound, the growth in assay [15] is 107%; in assay [17], 45.1%; in assay [18] it was 66.9%; in assay [19] it was 19.4%.
Consider `CCn1c(CSc2nc3ccccc3c(=O)n2CCc2ccccc2)n[nH]c1=S`, for which the growth in [20] was 103%; in [2], 104%; in [3], 76.5%; in assay [4], 98%; in assay [5], 96.8%; in assay [8], 83.9%. Also, the growth in assay [9] was 71%; in assay [10] it was 73.1%; in assay [12], 89.7%; in assay [13] it was 91.9%; in [14] it was 85.6%; in [15] it was 97.9%. Also, the growth in assay [16] was 93.4%; in [17], 102%; in assay [18] it was 91%; in [19] it was 73.7%.
For `CCCCC(CC)CN=C(N)NC(N)=NCCCCCCN=C(N)NC(N)=NCC(CC)CCCC` (stereo not drawn), the growth is -80.9% (active) in assay [1]; -85.3% (active) in [2]; 4.54% (active) in assay [3]; -15.3% (active) in assay [4]; 4.41% (active) in assay [5]; -17.3% (active) in assay [6]. Also, the growth in [7] was -31.3% (active); in [8], -54% (active); in assay [9] it was -73.7% (active); in assay [10], -67.4% (active); in [11], -46.7% (active); in [12], -71.6% (active). Also, the growth in assay [13] was -87.1% (active); in assay [14], -57.2% (active); in [15], -38% (active); in assay [16] it was -66.8% (active); in assay [17] it was -83.6% (active); in [18], -52.6% (active).
With `CCCCCC(=O)O[C@]1(C(C)=O)CCC2C3CCC4=CC(=O)CC[C@]4(C)C3CC[C@@]21C` (stereo partly drawn), the growth in assay [1] was 27.1%; in [2] it was 21.5%; in assay [3] it was 18.1%; in [4], 40.4%; in assay [5], 24%; in [6] it was 18.6%. Besides, the growth in assay [7] was 19.4%; in assay [8] it was 21%; in assay [9] it was -23.1% (active); in assay [10], 2.49% (active); in assay [11], -12.4% (active); in assay [12], 24.4%. The growth in [13] is 74%; in assay [14] it was 18.4%; in assay [15] it was 64.3%; in assay [16], 33.4%; in [17], 7.34% (active); in assay [18], 54.9%. Also, the growth in [19] was 12.9%.
